# From PubChem BioAssay AID488890 (Southern Research Specialized Biocontainment Screening …, 2010)
# Screen size: about 320,000 compounds; about 1,300 (0.41%) were called active. About 3% were inconclusive and are not listed. The rule behind the calls is not given here. These entries were drawn from the full list. Measured potencies and affinities stand elsewhere.
# Experiment: growth inhibition of non-replicating M. tuberculosis (AID 488890);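 note: plate controls were DMSO cells for no effect and high antibiotic wells for full effect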
# Conditions: Mycobacterium tuberculosis non-replicating, at 25 µM, stronger effect = higher value
row,Compound,inhibition [%]
1,CC1CCCCN1S(=O)(=O)c1ccc(S(=O)(=O)N2CCCC2)cc1 (stereo unspecified),4.73
2,CCOc1ccc(CCNS(=O)(=O)c2cc3c(cc2C)NC(=O)CO3)cc1OCC,16.2
3,O=C(Cc1cccc2ccccc12)Nc1ccccc1Br,12.5
4,CC(=O)Nc1nnc(SCC(=O)NCc2ccc3c(c2)OCO3)s1,-14.9
5,Cc1ccc(C(=O)NCc2ccc3c(c2)OCO3)cc1Cl,45.9
6,Cc1ccc(CS(=O)(=O)CCC(=O)N2CCC3(CC2)OCCO3)cc1,-11.2
7,Cc1ccc(S(=O)(=O)Nc2ccccc2F)cc1C(=O)NCCCN1CCCC1=O,-4.79
8,CCOC(=O)c1c(S(=O)(=O)Nc2ccc(C)c(F)c2)c(C)n(C)c1C,-0.18
9,CC1(C)CC(=O)C(C2=NC3(CCCCCC3)Cc3ccccc32)=C(O)C1,-2.29
10,CS(=O)(=O)N1CCC(C(=O)Nc2cc(Cl)ccc2Cl)CC1,-6.65
11,CC(C)c1cc(C(=O)N2CCN(C(c3ccccc3)c3ccccc3)CC2)no1,21.3
12,NC(=O)[C@@H]1CC2(CC(c3cccc(NC(=O)CC(c4ccccc4)c4ccccc4)c3)=NO2)CN1C(=O)[C@@H]1CCC(=O)N1 (stereo partly specified),14.1
13,CCc1nnc(NC(=O)C2Cc3ccccc3CN2S(=O)(=O)CC)s1 (stereo unspecified),5.84
14,CC(OC(=O)c1ccc2c(=O)n3c(nc2c1)CCCCC3)C(=O)Nc1ccc(F)cc1Cl (stereo unspecified),2.57
15,O=C(NNC(=O)c1ccc2c(=O)n3c(nc2c1)CCC3)c1ccc(F)cc1,-18.9
16,CCOc1ccc(CCNC(=O)c2ccc3c(=O)n4c(nc3c2)CCCCC4)cc1,51
17,CC(OC(=O)c1ccc2c(=O)n3c(nc2c1)CCCCC3)C(=O)Nc1ncc(Cl)cc1Cl (stereo unspecified),29.8
18,CCOc1ccc(NC(=O)c2ccc3c(=O)n4c(nc3c2)CCCCC4)cc1,20.7
19,O=C(Nc1ccc(F)cc1)c1ccc2c(=O)n3c(nc2c1)CCCCC3,21.9
20,CNS(=O)(=O)c1cccc(C(=O)OCC(=O)N2c3ccccc3CC2C)c1 (stereo unspecified),-1.88
21,Fc1ccc(-c2n[nH]c(=S)c3ccccc23)cc1,15.8
22,CCOc1ccc(NC(=O)Nc2ccc3c(c2)CCC3)cc1,-9.82
23,Cc1cc(F)ccc1Oc1cc(NN2CCCCC2)c([N+](=O)[O-])cc1[N+](=O)[O-],8.26

row,Compound,inhibition [%]
1,CC(Oc1ccc(S(=O)(=O)N2CCCC2)cc1[N+](=O)[O-])C(=O)NC1(C#N)CCCCC1 (stereo unspecified),9.55
2,COc1cccc(CNC(=O)C2CCN(c3cnccn3)CC2)c1,-3.9
3,O=C1NC(=O)N(CCc2ccc(F)cc2)C(=O)/C1=C/c1cccs1,2.97
4,O=C1NC(=O)N(CCc2ccc(F)cc2)C(=O)/C1=C/c1ccco1,22.4
5,O=C(c1ccccc1NS(=O)(=O)c1cccs1)N1CCOCC1,6.22
6,CCCn1nnc(NC(=O)COc2ccccc2Cl)n1,67.3
7,CCCCn1nnc(NC(=O)COc2cc(C)ccc2C(C)C)n1,64
8,Cc1cc(OCC(=O)Nc2ncn[nH]2)ccc1Cl,30.6
9,Cc1cccc(OCC(=O)Nc2nonc2NC(=O)COc2cccc(C)c2)c1,48
10,Cc1cccc(N2CC(C(=O)Nc3ccc4c(c3)OCCO4)CC2=O)c1C (stereo unspecified),-5.78
11,CCc1cc2c(=O)c(-c3nc(C)cs3)coc2cc1O,13.5
12,COCCNC(=O)C1CCC(=O)N1S(=O)(=O)c1ccc(C)cc1 (stereo unspecified),1.96
13,Cc1[nH]n(-c2ccccc2)c(=O)c1C=Nc1cccc2cccnc12,33.6
14,Cc1[nH]n(-c2ccccc2)c(=O)c1C=Nc1cccc(F)c1,5.36
15,O=C(Cc1ccccc1F)N1CCN(CC(=O)N2CCCC2)CC1,8.24
16,CCOC(=O)CSc1nnc(CCc2nc3ccccc3[nH]2)n1C,-4.77
17,Cc1ccc(C(=O)c2coc3ccc(OCC(=O)O)cc23)cc1,-4.9
18,COc1ccc2occ(C(=O)c3ccccc3)c2c1,3.51
19,CNC(=S)NNC(=O)c1cn(C)nc1C,-3
20,CCn1ccc(C(=O)NCCCN2CCCC2=O)n1,5.42
21,Cc1c([N+](=O)[O-])c([N+](=O)[O-])nn1CC(=O)N1CCOCC1,1.03
22,O=C(O)C1C2C=CC(CC2)C1C(=O)O (stereo unspecified),1.2
23,O=C(C[C@@H]1C/C=C\CCCC(=O)OC[C@@H]2CCCN2C1=O)N[C@@H](CO)Cc1ccccc1,0.26

row,Compound,inhibition [%]
1,Cc1ccc2nsnc2c1NC(=O)c1ccc([N+](=O)[O-])o1,75.4
2,Cc1ccc(O)c(NC(=O)c2ccco2)c1,15.1
3,Cc1ccc(C)c(-c2nnc(NC(=O)CCS(=O)(=O)c3ccc(F)cc3)o2)c1,41.4
4,CS(=O)(=O)c1ccccc1-c1nnc(NC(=O)c2ccc(S(=O)(=O)N3CCCC3)cc2)o1,-2
5,CS(=O)(=O)c1ccc(-c2nnc(NC(=O)c3ccco3)o2)cc1,43.1
6,Cc1ccc(NC(=O)c2ccco2)cc1C,60.8
7,CS(=O)(=O)c1ccccc1-c1nnc(NC(=O)c2ccco2)o1,38.6
8,O=C(Nc1nnc(-c2ccco2)o1)c1ccc(S(=O)(=O)N2CCCC2)cc1,25.6
9,Cc1nc(-c2ccc(NC(=O)C(C)(C)C)cc2)c(-c2ccccc2)o1,-0.61
10,Nc1cccc(C(=O)OCC(=O)NC2CCCc3ccccc32)c1 (stereo unspecified),6.1
11,O=C1c2ccccc2C(=O)N1CCOc1cccc(Br)c1,53.6
12,CCCCCC(=O)N/N=C(\C)c1ccc(NC(=O)c2ccco2)cc1,10.3
13,CCNC(=O)C(=O)Nc1ccc(OC)c(Cl)c1,-0.29
14,COc1ccc(Cc2nc3ccc(C(=O)N4C[C@@H](C)O[C@@H](C)C4)cc3o2)cc1OC,17.8
15,c1ccc(-c2nn3c(C4CCCCC4)nnc3s2)nc1,9
16,Cc1nc(N2CCN(Cc3ccccc3)CC2)nc2c1C(=O)CC(c1ccco1)C2 (stereo unspecified),3.19
17,COc1cccc(-c2cccc(NC(=O)C3CCN(Cc4cccc(C)n4)CC3)c2)c1,5.93
18,CCc1ccc(NC(=S)N2CCN(C)CC2)cc1,-4.9
19,COc1ccc([N+](=O)[O-])cc1NC(=O)CCCOc1ccccc1,12.4
20,Cc1ccc(C(=O)Nc2ccc(Oc3cccc(C(F)(F)F)c3)nc2)cc1,-15.4
21,Cc1ccc(-c2nnc(-c3ccc(NC(=O)c4ccco4)cc3)o2)cc1,-12.3
22,COc1cc(-c2nnc(NC(=O)c3ccco3)o2)cc(OC)c1OC,12.9
23,COc1ccc(CN2C(=O)c3ccccc3C2OC)cc1 (stereo unspecified),43.5

row,Compound,inhibition [%]
1,O=C(NCc1ccccc1)c1nc(-c2cccs2)no1,15.8
2,COc1ccc(CCNC(=O)c2nc(-c3cccs3)no2)cc1OC,62.8
3,CC(=O)c1ccccc1Oc1cc(NN2CCCCC2)c([N+](=O)[O-])cc1[N+](=O)[O-],30.5
4,Cc1ccc(S(=O)(=O)N2CCCC2C(=O)NC2CCCCC2)cc1 (stereo unspecified),13.2
5,Nc1ccc(C#Cc2ccc3c(=O)c4ccccc4oc3c2)cc1,11.2
6,Nc1ccc2oc3ccccc3c2c1,68.5
7,Cc1sc(NC(=O)c2oc3ccccc3c2C)c(C#N)c1C,0.16
8,NS(=O)(=O)c1ccc(CCNCc2cc(Br)ccc2OCc2ccccc2)cc1,36
9,CCOc1ccc(N(C(=O)c2ccc(S(=O)(=O)N3CCCC3)cc2)C2C=CS(=O)(=O)C2)cc1 (stereo unspecified),2.41
10,CCN(CCn1cccn1)Cc1cn[nH]c1-c1ccc(-c2ccccc2)cc1,23
11,O=C(CNCc1ccccc1)NC1C2CC3CC(C2)CC1C3 (stereo unspecified),7.24
12,CCCC(=O)NC1C2CC3CC(C2)CC1C3 (stereo unspecified),66.5
13,Cc1ccc(S(=O)(=O)N2CCC(C(=O)NC3CC(C)(C)NC(C)(C)C3)CC2)cc1,-9.46
14,O=C(CC1SC(N2CCCCC2)=NC1=O)Nc1cccc(C(=O)O)c1 (stereo unspecified),-10.1
15,Cn1ccnc1Sc1cc(NCCCO)c([N+](=O)[O-])c2nonc12,77.2
16,CCCSc1cc(NCCOC(C)=O)c([N+](=O)[O-])c2nonc12,74.5
17,CC(=O)OCCCNc1cc(Sc2nc3ccccc3s2)c2nonc2c1[N+](=O)[O-],7.19
18,O=[N+]([O-])c1c(NCCCO)cc(SCc2ccco2)c2nonc12,70.1
19,COC(=O)CCSc1cc(NCCOC(C)=O)c([N+](=O)[O-])c2nonc12,72.4
20,CC(=O)OCCNc1cc(SC(C)C)c2nonc2c1[N+](=O)[O-],65.7
21,Cc1cc2c(C)c(C)c(=O)[nH]c2cc1N,6.16
22,Cc1occc1C(=O)NNC(=O)NC12CC3CC(CC(C3)C1)C2,1.27
23,O=C(NCc1ccccn1)c1cccc(S(=O)(=O)N2CCCCC2)c1,-1.8

row,Compound,inhibition [%]
1,COc1ccc(C(=O)NNC(=O)CCC(=O)NNC(=O)c2ccc(OC)cc2)cc1,8.31
2,CCNc1nc(NCC)n2c(SCc3nc4ccccc4c(=O)[nH]3)nnc2n1,48.6
3,Cn1c(=O)c(Oc2cc(Cl)cc(Cl)c2)nc2ccccc21,5.56
4,Cc1ccc(N)cc1NC(=O)CN1CCOCC1,6.66
5,CCOCCCNC(=O)C1CC(=O)N(C2CCCC2)C1 (stereo unspecified),-5.49
6,CSc1ncccc1C(=O)OCC(=O)N1CCCC1,39.6
7,COc1cccc(C(=O)COC(=O)c2ccc(NC(C)=O)cc2)c1,61.7
8,CCN(CC)S(=O)(=O)c1cc(C(=O)N=c2sccn2C)ccc1OC,20.4
9,O=[N+]([O-])c1cc(CN2CCCC2)c2cccnc2c1O,-4.52
10,O=C(Oc1c(Cl)cc(Cl)c2cccnc12)N1CCOCC1,2.11
11,CCOC(=O)N1CCN(Cc2ccc(O)c3ncccc23)CC1,56.8
12,CN1CCN(Cc2cc(Cl)c3cccnc3c2OC(=O)c2cccs2)CC1,51
13,CCOC(=O)N1CCN(Cc2ccccc2Cl)CC1,10.7
14,OCCN1CCN(Cc2cc(Cl)c3cccnc3c2O)CC1,66
15,COCCCNC(=O)c1ccc2c(c1)ncn2-c1ccc(C)cc1C,5.06
16,Cc1ccc(NC(=O)CN2C(=O)NC3(CCCC3)C2=O)nc1,-25.1
17,COc1ccccc1OCC(=O)/C=C1/N(C)c2ccccc2C1(C)C,17.5
18,NS(=O)(=O)c1ccc(CCNC(=O)C2COc3ccccc3O2)cc1 (stereo unspecified),7.64
19,COc1ccc(CCN2C(=O)CC(N3CCN(S(=O)(=O)c4ccccc4)CC3)C2=O)cc1OC (stereo unspecified),13.8
